Source: PubChem BioAssay AID1159580 (chemical genetic matrix, 2015)
“And” between values parts separate entries of the source, which are not always exact repeats. Identical values can stand only once. Screen size: about 5,500 compounds; about 2,000 (36%) were called active. Roughly 18% stayed inconclusive and do not appear here. No stated cut-off is given here; in the data, active means normalized growth mostly below about 0.91 (no sharp cut-off); inconclusive means no clear call, values can overlap the other calls; inactive means mostly above about 0.92. The list shows a part of the results.

Assay: chemical genetic growth profiling, strain panel (AID 1159580);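 further: tested at 20 µM; growth read once vehicle control cultures reached saturation at 30 °C; 1 = growth at the plate median or of vehicle wells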
Details: S. cerevisiae deletion strains, growth OD

Measured: normalized growth

COc1ccc2c(c1)CCC1C2CC[C@@]2(C)C1CC[C@@H]2O (some centres not stated)
inactive: locus YAL021C, strain ccr4, stronger effect = lower value 0.959 | locus YAL030W, strain snc1, stronger effect = lower value 0.959 | locus YBR021W, strain FUR4, stronger effect = lower value 1.04 | locus YBR171W, strain sec66, stronger effect = lower value 0.94 | locus YBR229C, strain ROT2, stronger effect = lower value 0.982 | locus YBR231C, strain swc5, stronger effect = lower value 0.978 | locus YCR088W, strain abp1, stronger effect = lower value 0.937 | locus YDL005C, strain med2, stronger effect = lower value 0.983 | locus YDL040C, strain nat1, stronger effect = lower value 0.96 | locus YDL101C, strain DUN1, stronger effect = lower value 0.899 | locus YDL185W, strain tfp1, stronger effect = lower value 0.961 | locus YDR001C, strain nth1, stronger effect = lower value 0.965 | locus YDR069C, strain doa4, stronger effect = lower value 1.01 | locus YDR150W, strain NUM1, stronger effect = lower value 0.944 | locus YDR195W, strain ref2 0.953 | locus YDR334W, strain swr1, stronger effect = lower value 1 | locus YDR388W, stronger effect = lower value 0.936 | locus YEL037C, strain rad23, stronger effect = lower value 0.966 | locus YER016W, strain bim1, stronger effect = lower value 0.957 | locus YER111C, strain swi4, stronger effect = lower value 0.939 | locus YFR010W, strain ubp6, stronger effect = lower value 0.974 | locus YGL167C, strain pmr1, stronger effect = lower value 0.965 | locus YHR013C, strain ard1, stronger effect = lower value 1.04 | locus YHR027C, strain rpn1, stronger effect = lower value 0.977 | locus YHR079C, strain IRE1, stronger effect = lower value 0.872 | locus YHR094C, strain hxt1, stronger effect = lower value 0.951 | locus YIL073C, strain SPO22, stronger effect = lower value 0.727 | locus YJL092W, strain hpr5, stronger effect = lower value 0.934 | locus YJL115W, strain asf1, stronger effect = lower value 0.987 | locus YJL134W, strain LCB3, stronger effect = lower value 0.989 | locus YJL154C, strain vps35, stronger effect = lower value 0.986 | locus YJL168C, strain set2, stronger effect = lower value 0.943 | locus YJR066W, strain TOR1, stronger effect = lower value 0.907
0.36 (active) and 0.884 (inactive): locus YHR030C, strain SLT2, stronger effect = lower value
active: locus YAL013W, strain DEP1, stronger effect = lower value 0.82 | locus YAL026C, strain drs2, stronger effect = lower value 0.682 | locus YBL061C, strain skt5, stronger effect = lower value 0.889 | locus YBR009C, strain hhf1, stronger effect = lower value 0.76 | locus YBR023C, strain chs3, stronger effect = lower value 0.852 | locus YBR279W, strain paf1, stronger effect = lower value 0.884 | locus YCL011C, strain gbp2, stronger effect = lower value 0.813 | locus YCL016C, strain dcc1, stronger effect = lower value 0.862 | locus YCL029C, strain bik1, stronger effect = lower value 0.884 | locus YCL061C, strain MRC1, stronger effect = lower value 0.854 | locus YCL069W, strain vba3, stronger effect = lower value 0.898 | locus YDL035C, strain GPR1, stronger effect = lower value 0.728 | locus YDL074C, strain BRE1, stronger effect = lower value 0.514 | locus YDL134C, strain PPH21, stronger effect = lower value 0.799 | locus YDL192W, strain arf1, stronger effect = lower value 0.502 | locus YDR101C, strain arx1, stronger effect = lower value 0.811 | locus YDR137W, strain rgp1, stronger effect = lower value 0.578 | locus YDR159W, strain sac3, stronger effect = lower value 0.746 | locus YDR162C, strain NBP2, stronger effect = lower value 0.405 | locus YDR297W, strain sur2, stronger effect = lower value 0.915 | locus YDR318W, strain mcm21, stronger effect = lower value 0.7 | locus YDR335W, strain msn5, stronger effect = lower value 0.872 | locus YDR392W, strain spt3, stronger effect = lower value 0.239 | locus YDR502C, strain sam2, stronger effect = lower value 0.757 | locus YEL003W, strain gim4, stronger effect = lower value 0.842 | locus YEL061C, strain CIN8 (second series), stronger effect = lower value 0.893 | locus YEL061C, strain CIN8, stronger effect = lower value 0.825 | locus YER015W, strain faa2, stronger effect = lower value 0.86 | locus YER110C, stronger effect = lower value 0.875 | locus YER155C, strain BEM2 (second series), stronger effect = lower value 0.686 | locus YER155C, strain BEM2, stronger effect = lower value 0.676 | locus YER167W, strain BCK2, stronger effect = lower value 0.653 | locus YGL078C, strain dbp3, stronger effect = lower value 0.783 | locus YGL086W, strain mad1, stronger effect = lower value 0.75 | locus YGL173C, strain kem1, stronger effect = lower value 0.885 | locus YGL227W, strain vid30, stronger effect = lower value 0.903 | locus YGL240W, strain doc1, stronger effect = lower value 0.855 | locus YGL248W, strain PDE1, stronger effect = lower value 0.844 | locus YGL253W, strain hxk2, stronger effect = lower value 0.786 | locus YGR078C, strain PAC10, stronger effect = lower value 0.659 | locus YGR135W, strain pre9, stronger effect = lower value 0.731 | locus YGR229C, strain SMI1, stronger effect = lower value 0.407 | locus YGR252W, strain gcn5, stronger effect = lower value 0.47 | locus YHR079C, strain IRE1 (second series), stronger effect = lower value 0.787 | locus YHR129C, strain ARP1, stronger effect = lower value 0.753 | locus YHR142W, strain chs7, stronger effect = lower value 0.628 | locus YHR200W, strain rpn10, stronger effect = lower value 0.817 | locus YIL066C, strain RNR3, stronger effect = lower value 0.625 | locus YIL125W, strain kgd1, stronger effect = lower value 0.822 | locus YIR030C, strain dcg1, stronger effect = lower value 0.902 | locus YJL095W, strain BCK1 (second series), stronger effect = lower value 0.833 | locus YJL095W, strain BCK1, stronger effect = lower value 0.363 and 0.882 | locus YJL129C, strain trk1, stronger effect = lower value 0.804 | locus YJL164C, strain tpk1, stronger effect = lower value 0.812 | locus YJL166W, strain qcr8, stronger effect = lower value 0.775 | locus YJL187C, strain SWE1 (second series), stronger effect = lower value 0.818 | locus YJL187C, strain SWE1, stronger effect = lower value 0.898 | locus YJR043C, strain POL32, stronger effect = lower value 0.698
